# In PubChem BioAssay AID1159580 (chemical genetic matrix, 2015):
# Where “and” joins values, the source holds several entries; their conditions need not be identical. Equal entries are not always repeated. About 2,000 (36%) of roughly 5,500 compounds were called active. Another 18% or so got no clear call; they are omitted. Cut-off read from the data, not from the text of the source: active = normalized growth mostly below about 0.91 (no sharp cut-off); inconclusive = no clear call, values can overlap the other calls; inactive = mostly above about 0.92. The list shows a part of the results. Some compounds were tested as several samples or in several runs, with calls that do not always agree.
# Test: chemical genetic growth profiling, strain panel (AID 1159580);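 note: tested at 20 µM; growth read once vehicle control cultures reached saturation at 30 °C; 1 = growth at the plate median or of vehicle wells; lower values mean less growth of the strain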
# Conditions: S. cerevisiae deletion strains, growth OD
smiles,measurement,setting,value
Clc1ccccc1C(c1ccccc1)(c1ccccc1)n1ccnc1,normalized growth,"locus YJR066W, strain TOR1, stronger effect = lower value",0.016 (active)
same,normalized growth,"locus YKL009W, strain mrt4, stronger effect = lower value",0.0996 (active)
same,normalized growth,"locus YKL068W, stronger effect = lower value",0.0901 (active)
same,normalized growth,"locus YKL085W, strain MDH1 (second series), stronger effect = lower value",0.0744 (active)
same,normalized growth,"locus YKL085W, strain MDH1, stronger effect = lower value",0.0744 (active)
same,normalized growth,"locus YKL160W, strain elf1, stronger effect = lower value",0.0633 (active)
same,normalized growth,"locus YKR001C, strain vps1, stronger effect = lower value",0.0631 (active)
same,normalized growth,"locus YKR026C, strain gcn3, stronger effect = lower value",0.0593 (active)
same,normalized growth,"locus YKR091W, strain srl3, stronger effect = lower value",0.0594 (active)
same,normalized growth,"locus YLL001W, strain dnm1, stronger effect = lower value",0.0628 (active)
same,normalized growth,"locus YLL026W, stronger effect = lower value",0.0716 (active)
same,normalized growth,"locus YLL041C, strain sdh2, stronger effect = lower value",0.0574 (active)
same,normalized growth,"locus YLR027C, strain aat2, stronger effect = lower value",0.0566 (active)
same,normalized growth,"locus YLR039C, strain RIC1, stronger effect = lower value",0.0954 (active)
same,normalized growth,"locus YLR058C, strain SHM2, stronger effect = lower value",0.048 (active)
same,normalized growth,"locus YLR102C, strain apc9, stronger effect = lower value",0.0623 (active)
same,normalized growth,"locus YLR113W, strain HOG1, stronger effect = lower value",0.156 (active)
same,normalized growth,"locus YLR221C, strain rsa3, stronger effect = lower value",0.0591 (active)
same,normalized growth,"locus YLR258W, strain gsy2, stronger effect = lower value",0.0599 (active)
same,normalized growth,"locus YLR262C, strain YPT6 (second series), stronger effect = lower value",0.0778 (active)
same,normalized growth,"locus YLR262C, strain YPT6, stronger effect = lower value",0.109 (active)
same,normalized growth,"locus YLR268W, strain sec22, stronger effect = lower value",0.0686 (active)
same,normalized growth,"locus YLR320W, strain mms22, stronger effect = lower value",0.0761 (active)
same,normalized growth,"locus YLR330W, strain CHS5, stronger effect = lower value",0.0528 (active)
same,normalized growth,"locus YLR342W, strain FKS1 (second series), stronger effect = lower value",0.0674 (active)
same,normalized growth,"locus YLR342W, strain FKS1, stronger effect = lower value",0.0672 (active)
same,normalized growth,"locus YLR357W, strain rsc2, stronger effect = lower value",0.126 (active)
same,normalized growth,"locus YLR370C, strain arc18, stronger effect = lower value",0.0649 (active)
same,normalized growth,"locus YLR371W, strain rom2, stronger effect = lower value",0.0633 (active)
same,normalized growth,"locus YLR384C, strain iki3, stronger effect = lower value",0.0655 (active)
same,normalized growth,"locus YLR418C, strain cdc73, stronger effect = lower value",0.0956 (active)
same,normalized growth,"locus YML016C, strain PPZ1, stronger effect = lower value",0.0479 (active)
same,normalized growth,"locus YML032C, strain rad52, stronger effect = lower value",0.0691 (active)
same,normalized growth,"locus YML120C, strain ndi1, stronger effect = lower value",0.058 (active)
same,normalized growth,"locus YML124C, strain tub3, stronger effect = lower value",0.0616 (active)
same,normalized growth,"locus YMR058W, strain fet3, stronger effect = lower value",0.0615 (active)
same,normalized growth,"locus YMR078C, strain ctf18, stronger effect = lower value",0.0734 (active)
same,normalized growth,"locus YMR125W, strain sto1, stronger effect = lower value",0.0678 (active)
same,normalized growth,"locus YMR129W, stronger effect = lower value",0.0585 (active)
same,normalized growth,"locus YMR205C, strain PFK2, stronger effect = lower value",0.0848 (active)
same,normalized growth,"locus YMR223W, strain ubp8, stronger effect = lower value",0.0652 (active)
same,normalized growth,"locus YMR231W, strain pep5, stronger effect = lower value",0.0713 (active)
same,normalized growth,"locus YMR263W, strain SAP30, stronger effect = lower value",0.0559 (active) and 0.976 (inactive)
same,normalized growth,"locus YMR307W, strain GAS1, stronger effect = lower value",0.125 (active)
same,normalized growth,"locus YNL067W, strain RPL9B, stronger effect = lower value",0.0471 (active)
same,normalized growth,"locus YNL071W, strain lat1, stronger effect = lower value",0.0635 (active)
same,normalized growth,"locus YNL153C, strain GIM3, stronger effect = lower value",0.695 (active)
same,normalized growth,"locus YNL175C, strain NOP13, stronger effect = lower value",0.0913 (active)
same,normalized growth,"locus YNL183C, strain NPR1, stronger effect = lower value",-0.00509 (active)
same,normalized growth,"locus YNL197C, strain WHI3, stronger effect = lower value",0.0874 (active)
same,normalized growth,"locus YNL209W, strain ssb2, stronger effect = lower value",0.0647 (active)
same,normalized growth,"locus YNL224C, strain SQS1, stronger effect = lower value",0.109 (active)
same,normalized growth,"locus YNL233W, strain BNI4, stronger effect = lower value",0.0563 (active)
same,normalized growth,"locus YNL248C, strain rpa49, stronger effect = lower value",0.0733 (active)
same,normalized growth,"locus YNL250W, strain rad50, stronger effect = lower value",0.0869 (active)
same,normalized growth,"locus YNL271C, strain bni1, stronger effect = lower value",0.0905 (active)
same,normalized growth,"locus YNL298W, strain CLA4, stronger effect = lower value",0.0742 (active)
same,normalized growth,"locus YNL307C, strain MCK1, stronger effect = lower value",0.0679 (active)
same,normalized growth,"locus YNL322C, strain KRE1 (second series), stronger effect = lower value",0.0616 (active)
same,normalized growth,"locus YNR049C, strain mso1, stronger effect = lower value",0.0594 (active)
same,normalized growth,"locus YNR052C, strain pop2, stronger effect = lower value",0.0613 (active)
same,normalized growth,"locus YOL006C, strain TOP1, stronger effect = lower value",0.115 (active)
same,normalized growth,"locus YOL012C, strain htz1",0.23 (inactive)
same,normalized growth,"locus YOL147C, strain pex11, stronger effect = lower value",0.0589 (active)
same,normalized growth,"locus YOR001W, strain rrp6, stronger effect = lower value",0.075 (active)
same,normalized growth,"locus YOR061W, strain CKA2, stronger effect = lower value",0.0463 (active)
same,normalized growth,"locus YOR069W, strain VPS5, stronger effect = lower value",0.0473 (active)
same,normalized growth,"locus YOR070C, strain gyp1, stronger effect = lower value",0.0595 (active)
same,normalized growth,"locus YOR080W, strain dia2, stronger effect = lower value",0.0658 (active)
same,normalized growth,"locus YOR083W, strain WHI5 (second series), stronger effect = lower value",0.0984 (active)
same,normalized growth,"locus YOR083W, strain WHI5, stronger effect = lower value",0.0702 (active)
same,normalized growth,"locus YOR106W, strain vam3, stronger effect = lower value",0.0682 (active)
same,normalized growth,"locus YOR136W, strain idh2, stronger effect = lower value",0.0727 (active)
same,normalized growth,"locus YOR144C, strain elg1, stronger effect = lower value",0.0577 (active)
same,normalized growth,"locus YOR184W, strain ser1, stronger effect = lower value",0.0702 (active)
same,normalized growth,"locus YOR231W, strain MKK1, stronger effect = lower value",0.117 (active)
same,normalized growth,"locus YOR265W, strain rbl2, stronger effect = lower value",0.0588 (active)
same,normalized growth,"locus YOR270C, strain vph1, stronger effect = lower value",0.092 (active)
same,normalized growth,"locus YOR290C, strain snf2, stronger effect = lower value",0.0637 (active)
same,normalized growth,"locus YOR316C, strain cot1, stronger effect = lower value",0.0603 (active)
same,normalized growth,"locus YPL051W, strain arl3, stronger effect = lower value",0.0647 (active)
same,normalized growth,"locus YPL055C, strain LGE1, stronger effect = lower value",0.0751 (active)
same,normalized growth,"locus YPL078C, strain atp4, stronger effect = lower value",0.0637 (active)
same,normalized growth,"locus YPL106C, strain sse1, stronger effect = lower value",0.0995 (active)
same,normalized growth,"locus YPL240C, strain hsp82, stronger effect = lower value",0.0582 (active)
same,normalized growth,"locus YPL256C, strain CLN2, stronger effect = lower value",0.127 (active)
same,normalized growth,"locus YPR119W, strain clb2, stronger effect = lower value",0.0642 (active)
same,normalized growth,"locus YPR141C, strain kar3, stronger effect = lower value",0.096 (active)
same,normalized growth,"locus YPR163C, strain tif3, stronger effect = lower value",0.0728 (active)
same,normalized growth,"locus YPR167C, strain met16, stronger effect = lower value",0.0634 (active)
same,normalized growth,"strain wtn01, stronger effect = lower value",0.0677 (active)
